# PubChem BioAssay
# Active and inactive are the calls of the source. Unless noted, no rule for the calls is given here.
# What was measured:
# [1] = test system: Wnt5a (protein binding on small-molecule microarray); assay: Wnt5a binders on small-molecule microarray, primary screen, biophysical, 635/667 nm fluorescence (AID 1142); conditions: 635 nm fluorescence, higher = more signal;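 also: fluorescence read at 667 nm with signal to noise per printed feature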
# [2] = cell viability in Huh7 cells, primary screen, cytotoxicity control for HCV replication inhibitor project, CellTiter-Glo luminescence, basal, 48 h (AID 1143); conditions: Huh7 HCV replicon, higher = more signal, called active from +8 up or from −8 down;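 also: Huh7 hepatoma cells carrying a hepatitis C replication reporter with no stimulus; test concentration not given here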
# [3] = P. aeruginosa biofilm formation inhibitors, primary screen, PAO1 strain, BacTiter-Glo luminescence, LB-PBS (AID 1144); conditions: 12 h, higher = more signal
# [4] = CREB reporter modulators without forskolin, primary screen, cell-based, PC12, CRE-LacZ reporter, unstimulated (AID 1145); conditions: no forskolin, luminescence, 4.5 h, higher = more signal, called active from +8 up or from −8 down
# [5] = CREB reporter modulators under forskolin, primary screen, cell-based, PC12, CRE-LacZ reporter, forskolin-stimulated (AID 1146); conditions: luminescence, 4.5 h, higher = more signal, called active from +8 up or from −8 down;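 also: PC12 cells with 6xCRE LacZ reporter stimulated by forskolin 10 µM; beta-galactosidase reporter signal reflecting CREB driven transcription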
# [6] = target: Streptavidin (Streptomyces avidinii) (UniProt P22629); assay: streptavidin binders on small-molecule microarray, primary screen, artefact control for SMM compound annotation, biophysical, 635/667 nm fluorescence (AID 1147); conditions: streptavidin binding, higher = more signal;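 also: signal reflects streptavidin binding to arrayed compounds as a control protein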
# Streptavidin (Streptomyces avidinii), sequence (P22629 whole entry, looked up): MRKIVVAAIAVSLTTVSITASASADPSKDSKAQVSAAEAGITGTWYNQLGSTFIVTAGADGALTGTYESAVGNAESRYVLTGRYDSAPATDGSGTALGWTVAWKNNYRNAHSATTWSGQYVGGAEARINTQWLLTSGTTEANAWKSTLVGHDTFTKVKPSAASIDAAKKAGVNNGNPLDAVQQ
# [7] = small-molecule binders of probe aInhba, primary screen, biochemical, small-molecule microarray, 635/667 nm fluorescence (AID 1148); conditions: higher = more signal;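 also: score merges 667nm spot fluorescence with signal-to-noise for antibody binding to printed compounds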
# Torsin-1A (Homo sapiens) [8] = target: Torsin-1A (Homo sapiens) (UniProt O14656); assay: torsin A binders from cell lysate, primary screen, small-molecule microarray, wild-type, 635/667 nm (AID 1149); conditions: COS7 hTOR1A-WT lysate, 635 nm fluorescence, higher = more signal
# Torsin-1A (Homo sapiens), sequence (O14656 whole entry, looked up): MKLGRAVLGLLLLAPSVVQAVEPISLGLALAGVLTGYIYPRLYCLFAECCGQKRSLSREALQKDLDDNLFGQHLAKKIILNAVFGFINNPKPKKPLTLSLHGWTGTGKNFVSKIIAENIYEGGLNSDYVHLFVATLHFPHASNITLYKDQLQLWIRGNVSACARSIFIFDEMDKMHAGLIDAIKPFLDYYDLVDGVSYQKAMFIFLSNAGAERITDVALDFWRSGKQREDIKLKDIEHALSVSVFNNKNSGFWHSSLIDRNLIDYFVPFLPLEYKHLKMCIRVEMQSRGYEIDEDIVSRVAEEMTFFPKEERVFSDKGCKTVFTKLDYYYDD
# Torsin-1A (Homo sapiens) [9] = target: Torsin-1A (Homo sapiens) (UniProt O14656); assay: small-molecule binders of mutant TOR1A in lysate, primary screen, cell lysate, small-molecule microarray, COS7 lysate, 635/667 nm fluorescence (AID 1150); conditions: COS7 hTOR1A mutant lysate, 635 nm fluorescence, higher = more signal;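 also: score pools 667 nm emission and signal to noise measuring lysate protein binding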
# [10] = test system: Sonic hedgehog protein (Shh); assay: small-molecule binders of Shh protein, primary screen, biochemical, small-molecule microarray, 635/667 nm fluorescence (AID 1151); conditions: small-molecule microarray binding, 635 nm fluorescence; higher = more signal;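 also: Shh protein binding to compounds spotted on small-molecule microarray slides; score combines spot fluorescence intensity with signal-to-noise across triplicate slides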
# [11] = E. coli DRC41 culture turbidity changes, primary screen, E. coli filamentation inducer project, strain DRC41, OD650, 48 h (AID 1152);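 also: E. coli MC1000 strain DRC41 lacking acrAB efflux pump and sulA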; conditions: E. coli DRC41 (acrAB sulA), higher = more signal, called active from +8 up or from −8 down
# [12] = small-molecule binders of probe aLefty1, primary screen, biochemical, small-molecule microarray, 635/667 nm fluorescence (AID 1153); conditions: higher = more signal;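 also: score merges spot fluorescence with signal-to-noise ratio from the scanned slide images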
# [13] = PSAC antagonists in infected red cells, primary screen, cell-based, P. falciparum Indochina, OD700, 1 h (AID 1154); conditions: P. falciparum Indochina infected RBC osmotic lysis, higher = more signal, called active from +8 up or from −8 down
# [14] = PSAC antagonists in infected red cells, primary screen, cell-based, P. falciparum Indochina, OD700, 2 h (AID 1155);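 also: lysis reports solute entry through the parasite surface anion channel PSAC; channel blockers reduce lysis of infected cells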; conditions: P. falciparum Indochina infected erythrocytes, osmotic lysis OD700; higher = more signal, called active from +8 up or from −8 down
# [15] = osmotic lysis modulators in infected erythrocytes, primary screen, PSAC antagonist project, cell-based, P. falciparum Indochina, OD700, 3 h (AID 1156); conditions: higher = more signal, called active from +8 up or from −8 down
# [16] = PSAC antagonists in infected red cells, primary screen, cell-based, P. falciparum Indochina, OD700, 18 h (AID 1157); conditions: P. falciparum Indochina infected erythrocytes, osmotic lysis OD700, 18 h; higher = more signal, called active from +8 up or from −8 down
# [17] = modulators of S6 phosphorylation in cells, primary screen, cell-based, A549, cytoblot, luminescence, serum-stimulated (AID 1158); conditions: A549 phospho-S6 cytoblot, 5 h, higher = more signal;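 also: serum-stimulated A549 lung adenocarcinoma cells; signal is phosphorylated S6 detected by cytoblot immunostaining with HRP secondary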
# [18] = target: NADPH oxidase 2 (Homo sapiens) (UniProt P04839); assay: NOX2-dependent H2O2 signal modulators, primary screen, NOX inhibitor project, cell-based, HEK293-NOX2, PMA-stimulated, Amplex Red fluorescence (AID 1159); conditions: 45 min, higher = more signal, called active from +8 up or from −8 down; also: test concentration not given here
# NADPH oxidase 2 (Homo sapiens), sequence (P04839 whole entry, looked up): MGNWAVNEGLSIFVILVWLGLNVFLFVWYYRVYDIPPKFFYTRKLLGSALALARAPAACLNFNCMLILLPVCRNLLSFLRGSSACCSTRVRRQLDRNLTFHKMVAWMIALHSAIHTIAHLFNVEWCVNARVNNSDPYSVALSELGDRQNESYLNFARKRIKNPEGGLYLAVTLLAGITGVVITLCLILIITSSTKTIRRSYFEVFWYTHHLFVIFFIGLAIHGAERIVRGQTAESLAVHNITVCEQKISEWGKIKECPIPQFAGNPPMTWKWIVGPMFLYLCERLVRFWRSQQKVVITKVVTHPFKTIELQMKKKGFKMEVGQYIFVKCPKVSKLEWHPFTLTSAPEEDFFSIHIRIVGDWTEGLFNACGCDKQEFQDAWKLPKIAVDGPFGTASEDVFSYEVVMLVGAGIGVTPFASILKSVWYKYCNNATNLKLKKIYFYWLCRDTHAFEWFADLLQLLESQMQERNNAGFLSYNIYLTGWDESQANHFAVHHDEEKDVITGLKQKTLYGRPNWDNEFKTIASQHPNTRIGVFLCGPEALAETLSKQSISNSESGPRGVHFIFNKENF
# [19] = target: NADPH oxidase 4 (Homo sapiens) (UniProt Q9NPH5); assay: NOX4-dependent H2O2 signal modulators, primary screen, NOX inhibitor project, cell-based, HEK293-NOX4, tetracycline-induced, Amplex Red fluorescence (AID 1160); conditions: 45 min, higher = more signal, called active from +8 up or from −8 down
# NADPH oxidase 4 (Homo sapiens), sequence (Q9NPH5 whole entry, looked up): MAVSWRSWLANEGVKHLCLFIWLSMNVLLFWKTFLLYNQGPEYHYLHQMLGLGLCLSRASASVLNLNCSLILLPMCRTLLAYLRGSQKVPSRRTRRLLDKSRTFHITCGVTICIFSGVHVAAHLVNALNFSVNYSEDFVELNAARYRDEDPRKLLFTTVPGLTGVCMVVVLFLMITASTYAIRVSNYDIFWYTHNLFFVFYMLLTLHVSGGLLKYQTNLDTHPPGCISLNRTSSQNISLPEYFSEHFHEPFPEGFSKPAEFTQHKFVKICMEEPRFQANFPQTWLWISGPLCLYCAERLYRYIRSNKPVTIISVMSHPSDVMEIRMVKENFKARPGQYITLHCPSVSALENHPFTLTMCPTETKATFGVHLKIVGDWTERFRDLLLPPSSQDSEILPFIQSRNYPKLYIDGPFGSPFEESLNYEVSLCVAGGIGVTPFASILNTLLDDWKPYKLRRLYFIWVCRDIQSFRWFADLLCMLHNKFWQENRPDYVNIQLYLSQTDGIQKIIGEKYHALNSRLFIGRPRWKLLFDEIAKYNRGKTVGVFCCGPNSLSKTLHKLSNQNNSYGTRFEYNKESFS
# [20] = target: NADPH oxidase 5 (Homo sapiens) (UniProt Q96PH1); assay: NOX5-dependent H2O2 signal modulators, primary screen, NOX inhibitor project, cell-based, HEK293-NOX5, Amplex Red fluorescence (AID 1161); conditions: HEK293-NOX5, ionomycin, 45 min, higher = more signal
# NADPH oxidase 5 (Homo sapiens), sequence (Q96PH1 whole entry, looked up): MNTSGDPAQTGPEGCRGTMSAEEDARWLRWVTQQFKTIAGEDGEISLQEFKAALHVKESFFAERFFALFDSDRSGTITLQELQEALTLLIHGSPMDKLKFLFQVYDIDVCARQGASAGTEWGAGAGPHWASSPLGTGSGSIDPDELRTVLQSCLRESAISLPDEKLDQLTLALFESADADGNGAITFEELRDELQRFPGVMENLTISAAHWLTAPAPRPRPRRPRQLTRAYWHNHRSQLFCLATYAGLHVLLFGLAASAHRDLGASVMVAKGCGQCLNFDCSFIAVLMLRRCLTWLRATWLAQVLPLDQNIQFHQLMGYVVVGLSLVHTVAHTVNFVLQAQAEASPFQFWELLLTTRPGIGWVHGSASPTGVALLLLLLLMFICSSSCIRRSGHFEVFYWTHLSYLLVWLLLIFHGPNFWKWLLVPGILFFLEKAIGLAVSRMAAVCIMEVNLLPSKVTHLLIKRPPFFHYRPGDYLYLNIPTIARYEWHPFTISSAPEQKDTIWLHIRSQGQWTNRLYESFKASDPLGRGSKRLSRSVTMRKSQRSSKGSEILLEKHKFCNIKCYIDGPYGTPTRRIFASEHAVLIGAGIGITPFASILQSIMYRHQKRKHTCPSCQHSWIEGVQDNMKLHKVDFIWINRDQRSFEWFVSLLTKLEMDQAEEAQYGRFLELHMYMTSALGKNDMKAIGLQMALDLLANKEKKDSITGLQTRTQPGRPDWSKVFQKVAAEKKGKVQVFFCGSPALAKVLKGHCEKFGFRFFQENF
SMILES,composite z-score [1],z-score [2],z-score [3],z-score [4],z-score [5],composite z-score [6],composite z-score [7],composite z-score (Torsin-1A (Homo sapiens) [8]),composite z-score (Torsin-1A (Homo sapiens) [9]),composite z-score [10],z-score [11],composite z-score [12],z-score [13],z-score [14],z-score [15],z-score [16],z-score [17],z-score [18],z-score [19],z-score [20]
O=C1OCC=C[C@H]2OC34C=CCN(c5ccc6ccccc6c5)C(=O)[C@H]3N(CCCCCO)C(=O)[C@@H]4[C@@H]12 (stereo not given in full),-0.137,0.234 (inactive),0.494 (inactive),0.724 (inactive),0.0532 (inactive),-0.884,-0.0963,-1.92,-1.41,-0.968,-0.186 (inactive),0.407,2.04 (inactive),0.132 (inactive),1 (inactive),0.162 (inactive),-0.798,1.57 (inactive),0.056 (inactive),2.93
C=C(CCCC)/C(=C/C[C@H](OC(C)=O)c1ccc(OCCO)cc1)c1cc(C(=O)OC)ccc1OC,0.613,-1.03 (inactive),-0.8 (inactive),8.05 (active),-0.499 (inactive),0.156,0.0363,-0.453,0.886,0.803,0.564 (inactive),-0.0378,24.5 (active),7.58 (inactive),2.3 (inactive),1.48 (inactive),0.376,-0.338 (inactive),-0.759 (inactive),-1.56
C=C(C(=O)CC[C@@H](OC(=O)c1ccccc1-c1ccccc1C(=O)O)c1ccccc1OCCO)C(C)C,0.618,0.182 (inactive),-0.695 (inactive),3.64 (inactive),3.34 (inactive),-0.344,-0.0529,0.908,0.663,2.3,0.0884 (inactive),0.15,4.57 (inactive),0.769 (inactive),1.56 (inactive),0.232 (inactive),0.689,-0.518 (inactive),-0.798 (inactive),-1.48
COc1ccc(C#Cc2ccc3c(c2)[C@]2(C(=O)N3)[C@H](c3ccc(OCCO)cc3)N3[C@H](c4ccccc4)[C@H](c4ccccc4)OC(=O)[C@H]3[C@@H]2C(=O)N2CCc3cc(OC)c(OC)cc3C2)cc1,1.04,-0.632 (inactive),-0.221 (inactive),0.478 (inactive),0.198 (inactive),1.83,-0.308,0.394,0.722,2.15,-0.433 (inactive),-0.261,3.24 (inactive),2.77 (inactive),1.15 (inactive),1.1 (inactive),-0.298,0.661 (inactive),0.621 (inactive),0.27
Cc1cccc([C@H]2C[C@H]3C(I)=C[C@@H]2C(=O)[C@]32CO2)c1,-0.243,-0.478 (inactive),-0.209 (inactive),1.76 (inactive),1.56 (inactive),-0.0548,-0.0762,-0.404,-0.481,0.0299,-0.894 (inactive),-0.0559,-0.0459 (inactive),0.0962 (inactive),0.0129 (inactive),-0.0624 (inactive),0.0314,-0.942 (inactive),-0.0919 (inactive),-0.835
CCOC(=O)C1=CC[C@@H](c2ccccc2)N(S(=O)(=O)c2ccc(C)cc2)[C@H]1c1cccc(OC)c1,-0.134,-2.97 (inactive),0.966 (inactive),-0.424 (inactive),0.576 (inactive),0.717,0.135,0.4,0.314,-0.176,-0.999 (inactive),0.535,0.792 (inactive),0.779 (inactive),-0.422 (inactive),0.385 (inactive),-0.245,0.537 (inactive),0.489 (inactive),0.732
COc1ccc(C#Cc2ccc3c(c2)[C@]2(C(=O)N3)[C@H](C(=O)Nc3nc4ccccc4s3)[C@H]3C(=O)O[C@H](c4ccccc4)[C@H](c4ccccc4)N3[C@@H]2c2ccccc2OCCO)cc1,0.189,-4.68 (inactive),-0.939 (inactive),-0.788 (inactive),-0.369 (inactive),0.689,0.0569,0.076,0.0705,0.912,2.86 (inactive),-0.118,2.32 (inactive),2.07 (inactive),-0.279 (inactive),-0.442 (inactive),0.81,1.91 (inactive),-0.0532 (inactive),0.268
O=C1c2ccccc2[C@](Cc2ccccc2I)(C(=O)NC2CC2)[C@H](c2ccc(CO)cc2)N1Cc1ccccc1C(F)(F)F,-0.15,-4.84 (inactive),-0.0186 (inactive),0.764 (inactive),-0.5 (inactive),0.671,1.25,0.147,0.16,0.792,-1.14 (inactive),-0.0902,8.14 (active),0.789 (inactive),4.29 (inactive),-0.165 (inactive),2.18,0.459 (inactive),-1.34 (inactive),-2.92
